VACV E9 pol inh: blocks vaccinia virus processive DNA synthesis; normalized absorbance, % (concentration not given with the values); in vitro processive DNA synthesis, absorbance read-out; stronger effect = lower value; 0.94% of 46,000 active; in the data active = normalized absorbance mostly below about 85%, no sharp cut-off; inactive = mostly above about 86%
Large screens that a line does not name were inactive. This excerpt belongs to a sample that is enriched for hits.

Cc1ccc2nc(Sc3ccccc3)c(/C=C3\SC(=S)N(C)C3=O)c(=O)n2c1	none
N#CCOc1ccc2c(C#N)c3ccccn3c2c1	none
CC(C)C(=O)Nc1ccccc1-c1nc2ccccc2[nH]1	none
Cc1nc2ccccc2cc1C(=O)NCc1ccccn1	none
O=C(NCc1ccccc1)C1=Cc2sc3c(c2CS1)CCCC3	none
COc1ccc2nc(SC(=O)c3ccccc3)nc(C)c2c1	none
COc1ccc2c(C)cc3nncn3c2c1	VACV E9 pol inh 77.7
CCOC(=O)c1oc2ccccc2c1CO	VACV E9 pol inh 77.0
Cc1cccc2c1-c1sc(C(=O)NCCN3CCCCC3C)cc1CO2 (configuration not stated)	none
CN(C)c1ccc(N/C=C2/CCCC2=O)cc1	none
CCc1ccc(NC(=O)N2CC(CC)Sc3ccccc32)cc1 (configuration not stated)	none
O=C(O)c1cc2ccc3cccc4ccc(c1)c2c34	VACV E9 pol inh 77
CC1=C(C(=O)Nc2ccc(Cl)cc2C(=O)N2CCc3ccccc32)SCCO1	none
Cc1ccc(S(=O)(=O)NC(=O)N2CCCN(c3ccc(C(F)(F)F)cn3)CC2)cc1	none
O=C(O)c1oc2ccccc2c1COc1ccccc1	VACV E9 pol inh 72
COc1ccc(OCc2c(C#N)c3ccccc3n2C)cc1	none
Cc1ccccc1Nc1nccc(N(C)C)c1C#N	VACV E9 pol inh 82
CN(c1ccc(Cl)cc1)c1cc(=O)n(C)c2ccccc12	VACV E9 pol inh 63
CCOC(=O)C1CCN(C(=O)/C(=C/c2ccc(F)cc2)c2ccsc2)CC1	none
O=C(O)c1cc(C=Nc2ccc3c(c2)OCCOCCOCCO3)ccc1O	none
CC(=O)NCc1ccc2c(c1)cc(C)n2C	none
Cc1csc2sc(C=NCc3cccs3)c(C)c12	VACV E9 pol inh 62.7
COC(=O)c1ccc(Nc2cc(C)nc3ccccc23)cc1	none
CCOC(=O)C1CCCN(C(=O)c2ccccc2F)C1 (configuration not stated)	none
CC(=O)Nc1ccc(S(=O)(=O)N2CCN=C2SCc2c(F)cccc2Cl)cc1	none
CC(=O)n1c2ccccc2c2ccccc21	VACV E9 pol inh 67
CCOc1cccc(NC(=O)c2ccc(S(=O)(=O)N3CCCCCC3)cc2)c1	none
c1ccc(NC2=NCCCCC2)cc1	none
Cc1ccccc1NC1=NCCS1	none
CCOC(=O)c1cnc2ccc(F)cc2c1NCc1cccnc1	none
Cc1ccc(C)n1C(CC(=O)O)c1ccsc1 (configuration not stated)	VACV E9 pol inh 73
CCN1CCSc2ccc(C(=O)NCc3ccco3)cc21	none
CC1=NN2C(=N)/C(=C/c3cn(CCOc4c(C)cccc4C)c4ccccc34)C(=O)N=C2S1	none
CN(C)C(=O)n1nc2c3c(cccc31)C(=O)c1ccccc1-2	none
CN(C)CCNC(=O)c1cc2c(s1)-c1ccc(Cl)cc1SC2	VACV E9 pol inh 55
Cc1nn(C)c(C)c1NC(=O)/C=C/c1ccco1	none
Cc1nnc(Oc2ccc(Cl)cc2Cl)c2ccccc12	none
COc1ccc(CCNC(=O)c2ccc3nc(-c4ccccc4NC(C)=O)c(=O)[nH]c3c2)c(OC)c1	none
O=C(/C=C/c1ccc(F)cc1)OCC(=O)c1ccccc1	none
CCn1cc(C(=O)NN)c(=O)c2cc(F)c(N3CCCC3)cc21	none
O=C1c2ccccc2-c2n[nH]c(=O)c3ccc(N4CCOCC4)c1c23	none
S=c1[nH]c2ccccc2n1Cc1ccccc1	VACV E9 pol inh 78
CN(C)CCC(O)(CCc1ccccc1)c1ccccc1 (configuration not stated)	none
CC1CCN(C(=O)Cc2noc3ccccc23)CC1	none
Cc1nc(N=C(N)N)nc2ccccc12	none
CCc1ccccc1N(C)C(=O)Cc1c(C(=O)O)[nH]c2ccccc12	none
CN(CC(=O)NC1CCCC1)S(=O)(=O)c1cc(Br)cnc1N	none
CN1C=C/C(=C\c2cc[n+](C)c3ccccc23)c2ccccc21	VACV E9 pol inh 83.8
O=C(Nc1nnc(SCC(=O)N2CCc3ccccc32)s1)C1CCCCC1	none
COc1ccc2c(C#N)c3ccccn3c2c1	VACV E9 pol inh 72
Nc1nc(NS(=O)(=O)c2ccccc2)ns1	none
O=C(/C=C/C(=O)c1ccc2ccccc2c1)c1ccccc1	none
CCOC(=O)c1cnn(-c2ccccn2)c1N	none
Clc1ccc(Cn2ncc3c(NC4CCCCC4)ncnc32)cc1	none
CC(=O)Nc1c(C(=O)O)oc2ccc(Br)cc12	none
COc1cccc(N2CCN(C(=O)c3ccc(/C=C4\Oc5ccccc5N(C)C4=O)cc3)CC2)c1	none
Cc1nc2ccccc2n1CC(=O)OCc1ccc(Br)cc1	none
CN(C(=O)COC(=O)c1ccccc1O)C1CCCCC1	none
N#Cc1cnoc1N1CCCc2ccccc21	none
CC(=Nc1c2c(nc3ccccc13)N(C)CC2)N(C)C	none
CCOC(=O)N1CCN(C(=O)c2cc(Nc3ccc(OC)cc3OC)nc3ccccc23)CC1	none
CCC(O)C12CC3CC(CC(C3)C1)C2 (configuration not stated)	none
Cc1cc(Nc2ccc(O)cc2)c2ccccc2n1	none
Cc1ccc2c(c1)c(C)c(C)n2CC(O)CN1CCCCC1 (configuration not stated)	none
CC1(C)OC(C)(C)/C(=C/c2ccc3cccnc3c2)C1=O	none
CCCCC1CCC(c2ccc(C(=O)O)cc2)CC1 (configuration not stated)	VACV E9 pol inh 51.0
CN(C)CCOC(=O)c1ccc2[nH]c3c(c2c1)CSCC3	VACV E9 pol inh 57.5
c1ccc(-c2[nH]ncc2CNCc2ccco2)cc1	none
CCNc1cc(N)[n+](CC)c2n[nH]c(/N=C/c3cc(Cl)cc(Cl)c3O)c12	VACV E9 pol inh 69.0
Cc1ccc(CNC(=O)c2oc3ccccc3c2-n2cccc2)cc1	none
CCN(CC)C(=S)Sc1ncnc2sc3c(c12)CCCC3	none
CC1CCCN(CCCNC(=O)C2CCCN(c3ncnc4c3nc3n4CCCCC3)C2)C1 (configuration not stated)	none
CC(C)(C)C(=O)NS(=O)(=O)c1ccccc1	none
O=C(NCCC1=CCCCC1)c1cc2c(s1)-c1ccccc1SC2	none
NCCNC12CC3CC(CC(C3)C1)C2	none
CCc1nnc(NC(=O)c2noc3c2COc2ccc(C)cc2-3)s1	none
COc1ccc(C(=O)Nc2ccc(-c3cn4ccccc4n3)cc2)cc1	none
COc1ccc(Nc2nc(N3CCN(C)CC3)nc3ccccc23)c(OC)c1	VACV E9 pol inh 52.7
Cc1ccc(-c2nn(CC(=O)N(C)C)c(=O)c3ccccc23)cc1	none
CCC1CCCCN1C(=O)COC(=O)c1ccc(O)cc1 (configuration not stated)	none
CN(C)C(=O)CSc1nnc(-c2ccccc2)n1-c1ccc(F)cc1	none
CC1(C)COC(=O)C1OC(=O)c1ccccc1C(=O)O (configuration not stated)	none
O=C(/C=C/c1ccccc1)OC1CCOC1=O (configuration not stated)	none
C=CCSc1nc2c(cnn2-c2ccccc2)c(=O)[nH]1	none
CCN(CC)CC(O)Cn1c2ccccc2c2ccccc21 (configuration not stated) (tested in a mixture with another compound)	VACV E9 pol inh 76.2
CCN(CC)c1cc(-c2cccs2)nc(SCC(=O)c2cccs2)c1C#N	none
CC[n+]1c(/C=C/Nc2ccccc2)sc2ccccc21	none
O=C(O)Cc1cn(-c2ncc(C(F)(F)F)cc2Cl)c2ccccc12	none
CC(C(=O)N1CCc2ccccc21)n1sc2ccccc2c1=O (configuration not stated)	none
CSc1nsc(C)c1C#N	none
NNc1nc2ccccc2s1	VACV E9 pol inh 78
Cc1nc2ccccc2c2oc(C(=O)NC3CCCC3)cc12	none
Cc1ccc(Nc2nc(CSc3nc4ccccc4s3)cc(=O)[nH]2)cc1	none
Cc1ccc2c(c1)-c1onc(C(=O)NC3CCCc4ccccc43)c1CO2 (configuration not stated)	none
CCOC(=O)c1cc(-c2ccccc2)n(CCC(=O)N(C)Cc2ccccc2)c1	none
O=C(NCc1ccccc1)c1ccc(CSCc2cccc(Cl)c2)o1	none
O=C(c1cc2cc(Br)ccc2oc1=O)N1CCN(CCO)CC1	none
COc1cccc(CNC(C)c2ccccc2)c1OCc1ccccc1F (configuration not stated)	none
COc1ccc2nc(N=C(N)N)nc(C)c2c1	VACV E9 pol inh 36
C=CCc1cc2c(C)cc(=O)oc2c(C)c1O	none
Cc1nn(-c2ccc(F)cc2)c(Cl)c1C=Nc1cccc(C#N)c1	none
CN1/C(=C/c2cccc[n+]2C)C=Cc2ccccc21	none
